Test results: PubChem BioAssay
Activity calls are given as the source filed them.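 Rule for the calls, unless noted: active = inhibition above the hit cutoff set in the earlier primary screen (cut at about 27% in these data); inactive = the rest.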

Each compound was assayed against Protein phosphatase methylesterase 1 (Homo sapiens) (UniProt Q9Y570) (assay: PME-1 inhibitor activity retest, confirmation, biochemical, fluorescence polarization, FP-Rh probe, triplicate (AID 2171;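 note: 0% = enzyme with DMSO and 100% = wells lacking PME-1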)). Conditions: recombinant PME-1, FP-Rh probe fluorescence polarization; at 5.9 µM; stronger effect = higher value.
Chain of Protein phosphatase methylesterase 1 (Homo sapiens) (Q9Y570 whole entry, looked up): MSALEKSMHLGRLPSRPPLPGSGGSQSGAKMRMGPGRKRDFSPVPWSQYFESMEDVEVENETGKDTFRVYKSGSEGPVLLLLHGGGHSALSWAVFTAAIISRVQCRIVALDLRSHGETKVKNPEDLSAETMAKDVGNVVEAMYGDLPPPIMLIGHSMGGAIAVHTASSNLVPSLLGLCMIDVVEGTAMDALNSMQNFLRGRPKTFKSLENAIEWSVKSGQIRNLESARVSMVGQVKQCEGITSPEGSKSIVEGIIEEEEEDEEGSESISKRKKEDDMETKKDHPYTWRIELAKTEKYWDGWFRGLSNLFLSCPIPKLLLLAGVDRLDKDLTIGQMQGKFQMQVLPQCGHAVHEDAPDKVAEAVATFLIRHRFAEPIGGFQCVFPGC

Structure (SMILES) | inhibition
Nc1ccc(C(=O)N/N=C\c2cc(N=Nc3cccc4ccccc34)ccc2O)cc1 | 15.1% (inactive)
COc1ccc(-c2csc(NC(=O)c3ccccc3NS(=O)(=O)c3ccc(F)c(F)c3)n2)cc1 | -5.29% (inactive)
NNc1nc2cc3c(cc2s1)OCCO3 | 8.82% (inactive)
CCOc1ccc(NC(C(=O)Nc2cccc(C(C)=O)c2)c2ccccc2)cc1 (stereo not given) | 33.5% (active)
Cc1cc(C(C#N)c2ccc(Cl)cc2)c(Cl)cc1NC(=O)c1cc(I)cc(I)c1O (stereo not given) | 47.6% (active)
COc1ccc(/C=N/NC(=S)Nc2ccccc2[N+](=O)[O-])cc1O | 43.4% (active)
CCn1nc([N+](=O)[O-])c(C(C#N)c2nc3cc(C(F)(F)F)ccc3s2)c(Cl)c1=O (stereo not given) | 67.1% (active)
O=C(N/N=C/c1ccc(O)cc1)c1cccc(N/N=C/c2ccc(O)cc2)c1 | 18.8% (inactive)
COc1ccc(O)c(/C=N/NC(=S)Nc2cccc(S(=O)(=O)N(C)C)c2)c1 | 25.4% (inactive)
Nc1ccc2c(c1)C(=O)C(=O)c1ccccc1-2 | 36.4% (active)
COc1cccc(/C=N/Nc2ccc([N+](=O)[O-])cn2)c1O | 1.07% (inactive)
CCOC(=O)Cc1csc(NC(=O)c2sc3nc4c(C)cc(C)cc4cc3c2N)n1 | 23.4% (inactive)
CCN1/C(=C/C=C/c2oc3ccc(-c4ccccc4)cc3[n+]2CC)Oc2ccc(-c3ccccc3)cc21 | -81.5% (inactive)
O=C1C(Nc2ccccc2)=C/C(=N/S(=O)(=O)c2cccs2)c2ccccc21 | 35.5% (active)
COc1ccc(S(=O)(=O)/N=C2\C=C(Nc3ccc(O)cc3)C(=O)c3ccccc32)cc1 | 63.2% (active)
COc1ccc(OC)c(N2C(=O)CC(Cc3ccc(C)cc3)C2=O)c1 (stereo not given) | 0.52% (inactive)
Cc1ccc(Nc2nc(-c3ccc(O)cc3O)cs2)nc1 | 34% (active)
CCC(=O)Nc1nc(C)c(-c2csc(Nc3cccc(O)c3)n2)s1 | 20% (inactive)
Cc1cc(C)nc(SCc2ccc(C(=O)N/N=C/c3cccc(O)c3O)cc2)n1 | -47% (inactive)
Cc1cccc(NC(=O)COC(=O)c2cccc3c2C(=O)c2ccccc2C3=O)c1C | 37.5% (active)

Structure (SMILES) | inhibition
CC(=O)Oc1c(I)cc(I)cc1C(=O)Nc1ccc(Cl)cc1 | 66.8% (active)
Cc1ccc(C(C)C)c(OCc2ccc(C(=O)N/N=C/c3ccc(O)cc3O)cc2)c1 | -0.21% (inactive)
O=c1c2ccccc2nc(N/N=C/c2c(O)ccc3ccccc23)n1O | 43.9% (active)
N#C/C(=C/c1ccc(N2CCCCC2)o1)C(=O)NCCc1c[nH]c2ccccc12 | 22.2% (inactive)
Cc1cc([N+](=O)[O-])ccc1-c1ccc(C2Nc3ccccc3C(=O)N2O)o1 (stereo not given) | 25% (inactive)
Cc1ccc(C(C)C)c(OCc2ccc(C(=O)N/N=C/c3cccc(O)c3O)cc2)c1 | -4.31% (inactive)
Cn1nc(-c2ccccn2)nc2c(=O)n(C)c(=O)nc1-2 | 45.9% (active)
CCCCCCn1c(=O)[nH]c2nc3cc(N)ccc3nc2c1=O | 37.6% (active)
COc1cccc2c1C(=O)c1c(O)c3c(c(O)c1C2=O)C[C@@](O)(C(=O)CO)C[C@@H]3O[C@H]1C[C@H](N)[C@H](O)[C@H](C)O1 | 36.3% (active)
O=c1[nH]c(N/N=C\c2ccc3c(c2)OCO3)nc2ccccc12 | 24.6% (inactive)
CCN(CC)S(=O)(=O)c1ccc(N/N=C/c2ccc(O)cc2O)nc1 | 35% (active)
COC(=O)c1cc(C)nc2c1C(=O)C(=O)C=C2N1CCOCC1 | 40% (active)
O=C(Nc1ccc(OC(F)(F)F)cc1)c1ccc2c(c1)no[n+]2[O-] | 61.4% (active)
Cc1ccc(S(=O)(=O)N2CCOCC2)cc1NC(=O)COC(=O)c1ccccc1OCc1c(C)noc1C | 16.8% (inactive)
N#C/C(=N\Nc1cccc([N+](=O)[O-])c1)C(=O)c1ccc(Br)cc1 | 29.5% (active)
COc1ccc(OC)c2[nH]c(C(=O)N/N=C/c3ccccc3O)cc12 | -0.45% (inactive)
Brc1ccc(N/N=C(/N=Nc2nn[nH]n2)c2ccccc2)cc1 | 57.1% (active)
Oc1ccccc1N=Nc1nc(-c2ccccc2)c(-c2ccccc2)[nH]1 | -3.97% (inactive)
CN=c1scc(-c2cccs2)n1/N=C/c1ccc(O)c(O)c1O | 50.1% (active)
COc1cccc(N2CCN(c3ncnc4c3[nH]c3ccc(F)cc34)CC2C)c1 (stereo not given) | 26.7% (active)

Each compound was assayed against Nuclear receptor coactivator 3 (Homo sapiens) (UniProt Q9Y6Q9) (assay: SRC3 coactivator transcriptional activity inhibitors, confirmation, cell-based, luminescence, quadruplicate (AID 588792;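 active = mean inhibition over 43.08%, the solvent-only control mean plus 3 SD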;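 note: 0% = DMSO treated cells and 100% = gossypol at 36 µM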)). Conditions: HEK293 GAL4-SRC3 luciferase reporter, at 3.6 µM, stronger effect = higher value.
Chain of Nuclear receptor coactivator 3 (Homo sapiens) (Q9Y6Q9 whole entry, looked up, the tested form may be a part): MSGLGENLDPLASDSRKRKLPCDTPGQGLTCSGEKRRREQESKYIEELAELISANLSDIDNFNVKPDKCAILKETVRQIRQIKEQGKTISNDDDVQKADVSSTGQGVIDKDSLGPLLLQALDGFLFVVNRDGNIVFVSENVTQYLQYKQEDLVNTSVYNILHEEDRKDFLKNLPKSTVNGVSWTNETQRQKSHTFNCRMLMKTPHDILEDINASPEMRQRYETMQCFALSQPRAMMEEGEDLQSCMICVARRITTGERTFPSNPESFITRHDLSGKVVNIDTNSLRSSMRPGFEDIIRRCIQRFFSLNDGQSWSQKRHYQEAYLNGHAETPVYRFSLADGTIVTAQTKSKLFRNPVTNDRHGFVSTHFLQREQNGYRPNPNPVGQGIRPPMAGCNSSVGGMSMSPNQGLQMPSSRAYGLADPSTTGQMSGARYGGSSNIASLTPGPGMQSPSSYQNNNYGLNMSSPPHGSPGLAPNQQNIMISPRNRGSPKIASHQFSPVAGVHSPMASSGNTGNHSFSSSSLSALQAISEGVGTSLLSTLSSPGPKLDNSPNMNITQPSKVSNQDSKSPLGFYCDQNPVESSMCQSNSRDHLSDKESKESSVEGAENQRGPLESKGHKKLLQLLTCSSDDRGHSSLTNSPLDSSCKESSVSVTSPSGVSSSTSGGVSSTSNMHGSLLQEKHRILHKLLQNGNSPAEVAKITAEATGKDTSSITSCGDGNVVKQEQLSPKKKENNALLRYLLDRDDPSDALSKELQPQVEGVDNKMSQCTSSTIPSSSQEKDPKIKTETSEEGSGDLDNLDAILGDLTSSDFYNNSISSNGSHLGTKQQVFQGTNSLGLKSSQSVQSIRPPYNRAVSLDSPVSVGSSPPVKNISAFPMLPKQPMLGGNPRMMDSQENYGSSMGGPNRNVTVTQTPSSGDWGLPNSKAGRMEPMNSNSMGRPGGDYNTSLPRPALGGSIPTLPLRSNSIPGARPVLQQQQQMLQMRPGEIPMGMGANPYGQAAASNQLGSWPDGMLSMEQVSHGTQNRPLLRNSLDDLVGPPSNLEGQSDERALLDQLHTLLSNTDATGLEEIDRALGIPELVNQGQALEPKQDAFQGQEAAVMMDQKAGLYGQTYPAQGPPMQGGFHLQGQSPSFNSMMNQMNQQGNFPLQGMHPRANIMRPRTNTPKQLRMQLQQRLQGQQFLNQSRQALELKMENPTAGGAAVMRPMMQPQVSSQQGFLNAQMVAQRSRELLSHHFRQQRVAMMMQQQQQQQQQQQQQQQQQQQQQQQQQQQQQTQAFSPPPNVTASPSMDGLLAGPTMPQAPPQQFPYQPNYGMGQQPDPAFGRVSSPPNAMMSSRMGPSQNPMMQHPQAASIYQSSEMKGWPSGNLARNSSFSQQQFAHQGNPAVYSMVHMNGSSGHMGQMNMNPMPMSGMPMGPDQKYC

Structure (SMILES) | inhibition
Nc1ccc(C(=O)N/N=C\c2cc(N=Nc3cccc4ccccc34)ccc2O)cc1 | 15.1% (inactive)
COc1ccc(-c2csc(NC(=O)c3ccccc3NS(=O)(=O)c3ccc(F)c(F)c3)n2)cc1 | 69.3% (active)
COc1ccc(/C=N/NC(=S)Nc2ccccc2[N+](=O)[O-])cc1O | -21.4% (inactive)
CCn1nc([N+](=O)[O-])c(C(C#N)c2nc3cc(C(F)(F)F)ccc3s2)c(Cl)c1=O (stereo not given) | 10.4% (inactive)
COc1ccc(O)c(/C=N/NC(=S)Nc2cccc(S(=O)(=O)N(C)C)c2)c1 | 24.6% (inactive)
Nc1ccc2c(c1)C(=O)C(=O)c1ccccc1-2 | 96.7% (active)
COc1cccc(/C=N/Nc2ccc([N+](=O)[O-])cn2)c1O | 48% (active)
CCN1/C(=C/C=C/c2oc3ccc(-c4ccccc4)cc3[n+]2CC)Oc2ccc(-c3ccccc3)cc21 | 98.3% (active)
O=C1C(Nc2ccccc2)=C/C(=N/S(=O)(=O)c2cccs2)c2ccccc21 | 79.7% (active)
COc1ccc(S(=O)(=O)/N=C2\C=C(Nc3ccc(O)cc3)C(=O)c3ccccc32)cc1 | 94.1% (active)
CCC(=O)Nc1nc(C)c(-c2csc(Nc3cccc(O)c3)n2)s1 | 16.5% (inactive)
Cc1cc(C)nc(SCc2ccc(C(=O)N/N=C/c3cccc(O)c3O)cc2)n1 | 28.5% (inactive)
Cc1ccc(C(C)C)c(OCc2ccc(C(=O)N/N=C/c3ccc(O)cc3O)cc2)c1 | 77.2% (active)
O=c1c2ccccc2nc(N/N=C/c2c(O)ccc3ccccc23)n1O | 55.4% (active)
Cc1cc([N+](=O)[O-])ccc1-c1ccc(C2Nc3ccccc3C(=O)N2O)o1 (stereo not given) | 23.6% (inactive)
Cc1ccc(C(C)C)c(OCc2ccc(C(=O)N/N=C/c3cccc(O)c3O)cc2)c1 | 56.2% (active)
Cn1nc(-c2ccccn2)nc2c(=O)n(C)c(=O)nc1-2 | 74.8% (active)
COc1cccc2c1C(=O)c1c(O)c3c(c(O)c1C2=O)C[C@@](O)(C(=O)CO)C[C@@H]3O[C@H]1C[C@H](N)[C@H](O)[C@H](C)O1 | 49.7% (active)
CCN(CC)S(=O)(=O)c1ccc(N/N=C/c2ccc(O)cc2O)nc1 | 68.3% (active)
COC(=O)c1cc(C)nc2c1C(=O)C(=O)C=C2N1CCOCC1 | 69.5% (active)
N#C/C(=N\Nc1cccc([N+](=O)[O-])c1)C(=O)c1ccc(Br)cc1 | 4.19% (inactive)
COc1ccc(OC)c2[nH]c(C(=O)N/N=C/c3ccccc3O)cc12 | 30.1% (inactive)
Brc1ccc(N/N=C(/N=Nc2nn[nH]n2)c2ccccc2)cc1 | 83.2% (active)
Oc1ccccc1N=Nc1nc(-c2ccccc2)c(-c2ccccc2)[nH]1 | 81.4% (active)
COc1cccc(N2CCN(c3ncnc4c3[nH]c3ccc(F)cc34)CC2C)c1 (stereo not given) | 95.2% (active)
